# Luc counter = counter-screen: inhibitors of Kinase-Glo firefly luciferase. 0.28% of 200,000 active. Potency, µM (highest dose often 38.3 µM), without a hit: at the highest dose activity change, negative = inhibition, most hits filed as inhibitors. AID 1379. Kinase-Glo luciferase, ATP luminescence, 8 min; also: % is scaled to controls: 0 for no effect and ±100 for the full control effect; nearly all actives have a fitted effect of over 60% in size
#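 Kinase-Glo luciferase light output from ATP and luciferin was measured with 10 uM ATP, within the enzyme's linear range. Buffer: 50 mM imidazole pH 7.2, 50 mM KCl, 7 mM MgCl2, 0.01% Tween 20, 0.05% BSA; luminescence read after 8 min at ambient temperature.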
# FLuc counter = inhibits or activates purified firefly luciferase, miR-21 counter-screen. purified FLuc, Km substrates, luminescence inhibition. P08659. Potency, µM (series often up to 57.5 µM), inactives show top-dose activity change, negative = inhibition, hits mostly inhibitors. 6.9% of 360,000 active;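 also: plate controls were vehicle for no effect and reference inhibitor for full effect; nearly all actives have a fitted effect of over 55% in size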
# Target sequence (P08659 whole entry, looked up): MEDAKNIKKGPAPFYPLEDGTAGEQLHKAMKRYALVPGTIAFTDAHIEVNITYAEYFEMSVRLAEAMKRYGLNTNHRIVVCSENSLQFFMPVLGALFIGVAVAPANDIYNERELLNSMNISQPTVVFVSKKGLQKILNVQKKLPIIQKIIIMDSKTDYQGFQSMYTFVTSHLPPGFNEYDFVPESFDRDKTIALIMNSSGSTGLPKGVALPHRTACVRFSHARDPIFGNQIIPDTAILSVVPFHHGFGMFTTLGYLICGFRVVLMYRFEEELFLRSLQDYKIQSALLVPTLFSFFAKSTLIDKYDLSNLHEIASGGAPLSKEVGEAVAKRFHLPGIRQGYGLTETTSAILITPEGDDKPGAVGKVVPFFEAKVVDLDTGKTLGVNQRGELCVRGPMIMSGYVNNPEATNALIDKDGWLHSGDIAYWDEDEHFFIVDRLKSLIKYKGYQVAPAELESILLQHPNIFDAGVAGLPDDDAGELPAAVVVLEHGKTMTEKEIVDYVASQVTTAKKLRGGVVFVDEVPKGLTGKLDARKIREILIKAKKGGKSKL
#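 Biochemical qHTS of compounds, final roughly 60 µM downward over six points, against 10 nM purified firefly luciferase using Km concentrations of substrates (10 uM D-luciferin, 10 uM ATP) in Tris acetate pH 7.5 buffer; luminescence output.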
# ELG1 genotoxic = induces genotoxicity in HEK293T cells with luciferase-tagged ELG1; HEK293T ELG1-luciferase reporter, luminescence, 16 h; AID 504466; Potency, µM (doses to about 46 µM), inactives show at the top dose activity change, positive = activation, most hits filed as activators; 1.3% of 330,000 active; also: % of control where 0% means no effect; nearly all actives have a fitted effect of over 60% in size
#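 Luminescence read-out: rising ELG1-luciferase signal, reflecting elevated ELG1 protein under genetic stress, flags genotoxic compounds. Cells were treated for 16 hr at 37 °C before ONE-Glo detection.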
# SMN2 splice up = enhancers of SMN2 splice variant expression | HEK293 SMN2-luciferase splicing reporter, luminescence, 30-36 h | Potency, µM (doses to about 46.1 µM), inactives show top-dose activity change, positive = activation, most hits filed as activators | 2.8% of 210,000 active | AID 1458; also: % of control where 0% means no effect; nearly all actives have a fitted effect of over 55% in size
#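 HEK293 cells carry an SMN2 minigene-luciferase reporter in which exon 7 inclusion puts luciferase in frame. Cells were seeded at 2000 cells/well, attached for 10-12 hours, then exposed to compounds for 30-36 hours at 37C before ONE-Glo luminescence.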
# NPC1 prom act = activates the NPC1 promoter; 2.4% of 320,000 active; Huh7 NPC1 promoter luciferase reporter, 24 h; AID 485313; Potency, µM (series often up to 9.22 µM), inactives show at the top dose activation, most hits filed as activators; also: % of control where 0% means no effect; nearly all actives have a fitted effect of over 60% in size
#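 Quantitative HTS used a cell-based reporter: Huh7 cells stably bearing the NPC1 promoter upstream of luciferase were treated with compounds for 24 h, and promoter activation was read as luminescence.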
# Rab9 promoter act = activators of Rab9 promoter. Huh7 Rab9 promoter-luciferase reporter, luminescence, 24 h. Potency, µM (series often up to 9.22 µM), for the others: top-dose activation, negative = inhibition, hits mostly activators. 2.8% of 320,000 active. AID 485297; also: % of control where 0% means no effect; nearly all actives have a fitted effect of over 60% in size
#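 Measured in stably transfected Huh7 cells bearing a Rab9 promoter–luciferase construct: 24 h compound treatment at 37 °C, followed by luminescence detection.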
# * = called active by the depositor; ? = inconclusive; · = no result shown; [ ] = remark or other dose. Shown are actives, neighbours in structure and some others; about 7.5% of the full set was active somewhere. Calls follow the shape of the dose curve; as a rule, active = well fitted curve in the direction sought with a large enough effect; inconclusive = small, poorly fitted or top-dose-only effect, or another doubt; inactive = no such curve, though single readings can be large; an effect the other way counts as inactive or inconclusive. Potency is read from the fitted curve at half-maximal effect.
SMILES,Luc counter,FLuc counter,ELG1 genotoxic,SMN2 splice up,NPC1 prom act,Rab9 promoter act
O=c1[nH]c(/C=C/c2ccc(Br)cc2)nc2ccccc12,·,0.17µM*,?,·,0.32µM*,0.4µM*
O=C(NN=C1CCCCC1)Nc1ccccc1Cl,·,19µM*,-2%,·,2%,-5%
C/C=C(\C)CN1CCC(Oc2ccc(C(=O)NCc3ccccn3)cc2)CC1,·,-1%,0%,·,-1%,-1%
COc1ccc(NC(=O)c2ccc(C(=O)c3ccccc3)o2)cc1,-6%,?,-3%,-14%,16%,?
O=C(CNS(=O)(=O)c1ccc(Br)s1)N1CCC(N2CCCCC2)CC1,-4%,-2%,1%,-23%,-5%,7%
O=C(Nc1cccc2nsnc12)c1ccc(F)cc1,-25%,?,-4%,?,6%,12%
CCN1CCN(Cc2ccc(NC(=O)Nc3cccs3)cc2)CC1,-2%,4.8µM*,?,?,1µM*,4µM*
O=C(CN1C=NS(=O)(=O)c2ccc(C(F)(F)F)cc21)Nc1cccc(C(F)(F)F)c1,·,1%,·,·,·,·
C[C@H](Oc1ccc(Oc2cnc3ccc(Cl)cc3n2)cc1)C(=O)O,-2%[7.66 µM],·,·,-5%[9.22 µM],·,·
CCc1ccccc1NC(=O)COc1ccc2c(c1)OCO2,0%,-19%,6%,1%,0%,21%
CCCn1c(SCC(=O)Nc2ccc(S(=O)(=O)N(C)C)cc2)n[nH]c1=O,2%,0%,-3%,-4%,1%,-6%
COc1ccccc1/C=C/c1nc2ccc(OC(C)=O)cc2c(=O)o1,·,?,1%,·,-2%,3%
COc1ccc(-n2nc([N+](=O)[O-])c(=NCCc3cccc(C)c3)n2O)cc1,·,-8%,-3%,·,?,2.2µM*
CC(c1ccccc1)c1nnc(N)s1 (stereo not given),-1%,-3%,0%,·,-3%,7%
COc1cccc(/C=N/Nc2nccnc2Cl)c1O,11µM*,2.7µM*,2.6µM*,-66%,-18%,-23%
COc1ccc(/C=C\c2onc(C)c2S(=O)(=O)N2CCC(C(=O)Nc3ccc(F)cc3F)CC2)cc1,·,4%,·,-9%,·,·
Clc1ccc(CN=C2Nc3ccccc3CS2)cc1,-3%,6µM*,?,13µM*,3.2µM*,2.2µM*
Cc1c(/C=N/n2cnnc2)c2ccccc2n1C,1%,2%,-3%,15%,-2%,-3%
CCOC(=O)Cc1csc(NC(=O)c2sc3nc4c(C)cc(C)cc4cc3c2N)n1,1%,?,?,22µM*,18%,22%
Cc1ccc(C(=O)Cc2ccccc2)o1,·,0%,10%,·,-3%,-6%
CCC(=O)NC(=S)Nc1ccc2oc(-c3ccc(OC)cc3)nc2c1,0%,-4%,16µM*,7.9µM*,2µM*,?
CC1=Nc2ccc(C)cc2/C1=C/c1c(N)n2oc(C)cc2nc1=O,-1%,-2%,5%,-8%,3%,-1%
O=C(CSc1nc2ccccc2s1)NCC1CCCO1 (stereo not given),·,-8%,10%,·,1%,19%
COc1cc(NC(=S)Nc2ccccn2)cc(OC)c1,3%,9.5µM*,3%,9%,13%,-1%
O=C(Nc1ncc2c(n1)-c1ccccc1CC2)c1ccccc1,1%,?,2%,3%,23%,11%
SMILES,Luc counter,FLuc counter,ELG1 genotoxic,SMN2 splice up,NPC1 prom act,Rab9 promoter act
Nc1nn(-c2ccccc2)c(N)c1N=Nc1cccc(F)c1,·,4.3µM*,6.5µM*,·,?,?
COc1ccc(C(=O)NCC(c2ccc(N(C)C)cc2)N2CCc3ccccc32)cc1OC (stereo not given),·,-1%,·,·,·,·
CC(=O)N(CN1C(=O)c2ccccc2C1=O)c1cccc(C)c1,-4%,13%,0%,-4%,-4%,2%
Cc1ccc(NC(=O)c2ccccc2Br)c(C(=O)c2ccccc2)c1,·,-1%,·,-25%,·,·
COc1ccc(OCc2cc(C(=O)O)c(C)o2)cc1,·,2.1µM*,1%,·,?,?
O=C(CSc1nc2ccc(NC(=O)C3CCCCC3)cc2s1)NCC1CCCO1 (stereo not given),1%,17µM*,-2%,-9%,13%,18%

# Screens (PubChem)
